Laboratory results taken from PubChem BioAssay AID720651 (The Scripps Research Institute Molecular Screening Center, 2013).
The list shows a part of the results. Calls of active or inactive are those of the source. No rule for the calls is given here.

Experiment: molecules binding r(CAG) RNA repeats, late stage dose response, late-stage follow-up, biochemical, fluorescence, dose response, powder samples (AID 720651)
Conditions: r(CAG) RNA TO-PRO-1 dye displacement

With `Cc1noc(NS(=O)(=O)c2ccc(NC(=O)c3oc4ccc(F)cc4c3C)cc2)c1C` the IC50 was 1.26 µM (active).
